From PubChem BioAssay AID1654 (Sanford-Burnham Center for Chemical Genomics, 2009) come the findings set out here.

As usually defined, the inhibition is the change of the read-out against control, counted positive when it falls.

Among all 290,000 compounds or so, about 1,500 (0.52%) were called active. The entries come from a sample that favours actives as a whole. A number with no mark means an inactive call. No stated cut-off is given here; in the data, active means inhibition above about 50%; inactive means the rest.

Sequence of Dual specificity protein phosphatase 3 (Homo sapiens) (P51452 whole entry, looked up): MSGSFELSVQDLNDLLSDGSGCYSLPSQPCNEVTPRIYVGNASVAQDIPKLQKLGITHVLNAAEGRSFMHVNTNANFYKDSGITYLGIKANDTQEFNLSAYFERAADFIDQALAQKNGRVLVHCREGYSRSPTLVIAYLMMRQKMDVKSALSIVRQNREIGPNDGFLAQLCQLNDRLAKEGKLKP

This experiment has as its target Dual specificity protein phosphatase 3 (Homo sapiens) (UniProt P51452). Description: VHR1 phosphatase inhibitors, primary screen, biochemical, absorbance, uHTS (AID 1654). The settings on record: recombinant VHR phosphatase, pNPP absorbance, at 13.3 µM, stronger effect = higher value.
In the case of `Cc1c(Cl)cccc1NC(=S)NCC(O)c1ccccc1` (stereo not given), the inhibition was 2.3%.

Regarding `CC(=O)Nc1ccc(NC(=O)CSc2nnnn2-c2ccccc2F)cc1`, the inhibition is 30%.

As to `Cc1cc(-c2nnc(SCC(=O)Nc3ccc(F)cc3)n2N)n[nH]1`, the inhibition is 8%.

For `CCN(CC)c1ccc(NC(=O)CCc2nnc3ccc(N4CCCCC4)nn23)c(C)c1`, the inhibition was 56.7% (active).

As for `CN(CC(=O)Nc1ccc(F)cc1)C(=O)c1ccc(-c2ccc(Cl)cc2)o1`, the inhibition was 16.7%.

Regarding `COc1cc2c(cc1OC)C(C)N(S(=O)(=O)c1cnc(Cl)c(Cl)c1)CC2` (stereo not given), the inhibition was 51.2% (active).

On to `CCOCCCNCc1cc(Br)ccc1OCC`, for which the inhibition is 3%.

On to `O=C(Nc1cc(-c2nc3ncccc3o2)ccc1Cl)c1ccco1`, for which the inhibition was 24%.

As for `CC(=O)c1cccc(NC(=O)C2CCCN(S(=O)(=O)c3cccc4nonc34)C2)c1` (stereo not given), the inhibition is 50.4% (active).

For `COc1ccc(CN(C)C(=S)Nc2ccc(Cl)cc2Cl)cc1`, the inhibition is -0.1%.

`C/C(=N/O)c1ccc(N2C(=O)C3C4C=CC(C3C2=O)C2C3C(=O)N(c5ccc(/C(C)=N/O)cc5)C(=O)C3C42)cc1` (stereo not given): the inhibition was -7.1%.

In the case of `Cc1cccc2nc(CNc3ccc(F)cc3)cn12`, the inhibition was -14.9%.

On to `COc1cccc(CNCc2ccc3c(c2)OCO3)c1`, for which the inhibition is 3.6%.

`CC(=O)c1ccc(NC(=O)CCc2nnc3ccc(NCc4ccco4)nn23)cc1`: the inhibition was -9.1%.

For `Cc1ccc(S(=O)(=O)NCC(=O)N2CCOCCOCCOCCOCC2)cc1`, the inhibition was 33.9%.

As for `Cc1cc(C)cc(NC(=S)NCCCN2CCOCC2)c1`, the inhibition was -2.7%.

As for `OC(CNCc1ccc2c(c1)OCO2)COc1ccccc1` (stereo not given), the inhibition was 0.8%.

Take `COC(=O)c1cc(C(=O)NC(C)C2CC3CCC2C3)cc([N+](=O)[O-])c1` (stereo not given): the inhibition is -11.2%.

`CCOc1ccc2c(c1)c(=O)c(S(=O)(=O)c1ccc(C)cc1)cn2CC`: the inhibition is 52.5% (active).

`COc1cccc(-c2coc3cc4oc(=O)c(CC(=O)O)c(C)c4cc23)c1`: the inhibition was 57.3% (active).

For the compound `Cc1ccc(CSc2nnc(-c3cnccn3)n2C)cc1`, the inhibition is 21.3%.

Consider `Cn1c(SCC(=O)NC2CCCCC2)nnc1-c1cc2ccccc2o1`, for which the inhibition was 55.6% (active).

For `COc1ccc(NC(=O)Cn2c(-c3ccc(OC)cc3)cn(-c3ccc(C)cc3)c2=O)cc1`, the inhibition is 6.2%.

In the case of `Cc1c(CC(=O)NCCCCCC(=O)O)c(=O)oc2cc3occ(-c4ccccc4)c3cc12`, the inhibition is -11%.

Regarding `CCOC(=O)CC1COCCN1C(=O)c1cc(COc2ccc(F)c(F)c2)on1` (stereo not given), the inhibition was -31.1%.

On to `O=C(C(NS(=O)(=O)c1cccc2nsnc12)c1ccccc1)N1CCN(c2ccccc2)CC1` (stereo not given), for which the inhibition was -12.8%.

For `Cc1cc(C)c(S(=O)(=O)c2cc(F)ccc2C)c(=O)[nH]1`, the inhibition was 56.9% (active).

Take `Cc1nc(Nc2ccc3c(c2)OCCO3)c2nnn(Cc3ccccc3Cl)c2n1`: the inhibition was 18.2%.

With `CCN(CC)c1ccc(/C=N/NC(=O)CNC(=O)c2cccs2)cc1`, the inhibition is 10.2%.

For `CC1(C)C2CCC1(CS(=O)(=O)NCCc1c[nH]c3ccccc13)C(=O)C2` (stereo not given), the inhibition was -8.1%.

Turning to `CCCCc1ccc(NC(=S)NCCCN2CCOCC2)cc1`, the inhibition is 52.9% (active).

Take `COc1ccc(S(=O)(=O)N2CCC(C(=O)N3CCc4ccccc4C3)CC2)cc1OC`: the inhibition is 11.7%.

Take `CC(=O)N1c2ccc(S(=O)(=O)N3CCCC(C(=O)NCc4ccc(Cl)cc4)C3)cc2CC1C` (stereo not given): the inhibition is 52.7% (active).

Regarding `CCOc1ccccc1OCCCNCc1ccccc1`, the inhibition was 59.7% (active).

Turning to `Cc1cc(C)nc(SC2CCCCC2NS(=O)(=O)c2ccc(Cl)cc2)n1` (stereo not given), the inhibition was 1.5%.

For the compound `CCn1cc(S(=O)(=O)c2cccc(C)c2)c(=O)c2cc(F)c(N3CCN(C)CC3)cc21`, the inhibition is 5.7%.

For `Cc1c(C(=O)O)nnn1-c1nonc1N`, the inhibition was 17.9%.

As to `COc1cccc2cc(-c3cc(=O)oc4cc(C)c(O)cc34)oc12`, the inhibition was -16.6%.

In the case of `COc1cccc(NC(=O)C2C(c3ccccc3)C2(Cl)Cl)c1` (stereo not given), the inhibition is -7.8%.

As to `CCCCC(=O)NCc1ccc(F)cc1`, the inhibition was -4.1%.

With `COc1cc(NC(=S)N2CCCC(C)C2)c(OC)cc1Cl` (stereo not given), the inhibition was 10.6%.

As to `CCOC(=O)c1ccc(NC(=O)c2nc[nH]c2C(=O)N[C@@H](CCCCNC(=O)OC(C)(C)C)C(=O)OC(C)(C)C)cc1`, the inhibition is 3.3%.

Turning to `CCOc1cc(C)ccc1OCc1nnc(SCC(=O)Nc2cccc(C(=O)O)c2)n1-c1ccccc1`, the inhibition was -8.4%.

Regarding `CC(C)Oc1ccc(C(CC(=O)N2CCOCC2)C(C)C)cc1` (stereo not given), the inhibition is 53% (active).

In the case of `CCc1ccc(N2CC(C(=O)Nc3ccc(S(=O)(=O)Nc4nccs4)cc3)CC2=O)cc1` (stereo not given), the inhibition was -2.6%.

Take `CSc1ccccc1-c1nnc(-c2ccc(Cl)cc2)o1`: the inhibition was 25.3%.

With `Cc1ccc(S(=O)(=O)N(CC(=O)Nc2cccnc2)c2ccc(Br)cc2)cc1`, the inhibition is -1.5%.

For the compound `CCOC(=O)c1nc(N)sc1C(=O)OCC`, the inhibition was 50.8% (active).

For the compound `CCOC(=O)C1CCN(C(=O)COc2cccc3ccccc23)CC1`, the inhibition is 1.1%.

Take `CN(C(=O)COC(=O)CNC(=O)C12CC3CC(CC(C3)C1)C2)c1ccccc1`: the inhibition was 14.5%.

As to `O=C(CNC(=O)c1cccnc1)N/N=C/c1cccnc1`, the inhibition was 17.2%.

Consider `CC(=O)Nc1ccc(S(=O)(=O)N2CCC(C(=O)NC3CC3)CC2)cc1`, for which the inhibition was 14.9%.

Regarding `CCC(C(=O)NC1CCCC1)N(C(=O)Cn1nnc(-c2ccc(C)o2)n1)c1ccc(OC)c(OC)c1` (stereo not given), the inhibition is 13%.

Regarding `Nc1nc(SCC(=O)Nc2ccc(Cl)cc2C(F)(F)F)n[nH]1`, the inhibition is 2.5%.

With `CCN(C(=O)CSc1nnc(-c2ccncc2)o1)c1ccccc1`, the inhibition was 11%.

For `Cc1cc(C(=O)N2CCN(c3ccccn3)CC2)c(C)o1`, the inhibition was -2.1%.

As to `COc1cccc(OC)c1C(=O)Nc1c(C(=O)N2CCN(c3ccccn3)CC2)oc2ccccc12`, the inhibition is 52.1% (active).

On to `COCC(=O)Nc1c(C(=O)N2CCCC2)oc2ccccc12`, for which the inhibition is 1%.

On to `CCOc1ccc(CN2CCN(Cc3ccc4cc(F)ccc4n3)CC2CCO)cc1` (stereo not given), for which the inhibition is 6.4%.

Take `Cc1cccc(C(=O)OCC(=O)Nc2ccc(F)cc2)c1`: the inhibition was 8%.
